Shown are actives, neighbours in structure and some others; about 15% of the full set was active somewhere.
VP16 counter: counter-screen for ROR gamma inhibitors: Gal4-VP16 reporter; Drosophila S2 Gal4-VP16 UAS-luciferase, luminescence, 20 h; Potency, µM (doses to about 53.6 µM), for the others: top-dose activity, negative = inhibition, usual class: inhibitors; 3.5% of 310,000 active;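 further: Gal4-VP16 expression switched on by copper sulfate through the metallothionein promoter; nearly all actives have a fitted effect of over 50% in size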
TDP1 cell noCPT: qHTS for Inhibitors of human tyrosyl-DNA phosphodiesterase 1 (TDP1): qHTS in cells in absence of CPT. DT40 Tdp1-/- hTDP1 cells, no CPT, ATP luminescence, 48 h. Potency, µM (series often up to 46.2 µM), inactives show at the highest dose activity change, negative = growth inhibition, actives largely listed as inhibitors. 15% of 420,000 active; further: nearly all actives have a fitted effect of over 55% in size
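A cellular qHTS used chicken DT40 cells lacking endogenous Tdp1 but carrying stably transfected human TDP1. Compounds were applied without camptothecin, and cell growth kinetics were judged by ATP-dependent luminescence after ≥48 hr.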
TDP1 cell CPT: growth inhibition of DT40 Tdp1-/-;hTDP1 cells with camptothecin (screen for TDP1 inhibitors); chicken DT40 Tdp1-/-;hTDP1 cells + 20 nM CPT, ATP luminescence, 48 h; Potency, µM (doses to about 46.2 µM), inactives show at the top dose activity change, negative = growth inhibition, usual class: inhibitors; 12% of 420,000 active; AID 686979; further: nearly all actives have a fitted effect of over 55% in size
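Cell growth measured by CellTiter-Glo luminescence after a minimum 48 h, 37 C compound exposure with 20 nM CPT in Tdp1-knockout DT40 cells stably expressing hTDP1, seeded 400/well; qHTS titration format.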
12-LOX inh: ALOX12 (human) lipoxygenase inhibition; P18054; purified 12hLO, xylenol orange hydroperoxide absorbance; 1.1% of 580,000 active; Potency, µM (highest dose often 108 µM), inactives show at the top dose activity change, negative = inhibition, actives largely listed as inhibitors; AID 1671190
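Purified human 12hLO at 150 nM in 25 mM Hepes, 0.01% Triton X-100, pH 7.0, preincubated 15 min at room temperature with compound. Reaction started with 40 uM arachidonic acid, 30 min at room temperature. Hydroperoxide measured by Fe-xylenol orange, 573/405 nm absorbance ratio.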
RORgamma inh: inhibitors of mouse ROR gamma transcriptional activity. P51450. Potency, µM (top dose mostly 53.6 µM), inactives show at the highest dose activity change, negative = inhibition, actives largely listed as inhibitors. Drosophila S2 Gal4-RORgamma UAS-luciferase reporter, 20 h. 5.4% of 310,000 active; further: nearly all actives have a fitted effect of over 60% in size
Target sequence (P51450 whole entry, looked up, the tested form may be a part): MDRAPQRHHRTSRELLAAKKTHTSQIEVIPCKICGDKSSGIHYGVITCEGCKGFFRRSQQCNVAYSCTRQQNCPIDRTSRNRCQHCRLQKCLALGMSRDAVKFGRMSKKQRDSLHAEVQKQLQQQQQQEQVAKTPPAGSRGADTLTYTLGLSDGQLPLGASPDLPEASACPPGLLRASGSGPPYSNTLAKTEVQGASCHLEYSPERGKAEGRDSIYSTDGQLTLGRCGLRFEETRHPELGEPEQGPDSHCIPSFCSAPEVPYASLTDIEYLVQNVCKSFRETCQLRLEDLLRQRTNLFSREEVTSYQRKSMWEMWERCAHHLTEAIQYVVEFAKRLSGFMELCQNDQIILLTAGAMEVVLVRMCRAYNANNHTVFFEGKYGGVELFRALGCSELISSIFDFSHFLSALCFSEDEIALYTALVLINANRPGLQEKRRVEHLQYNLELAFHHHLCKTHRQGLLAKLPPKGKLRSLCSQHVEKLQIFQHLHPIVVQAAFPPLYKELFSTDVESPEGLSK
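Using a luciferase readout, inhibitors were identified by reduced reporter activity in Drosophila cells coexpressing a copper-inducible Gal4–ROR gamma fusion and UAS-driven Photinus luciferase, incubated 20 hr after 700 uM copper sulfate.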
ELG1 repair inh: blocks ELG1-dependent DNA repair in HEK293T cells | HEK293T ELG1-luciferase reporter, luminescence, 16 h; DNA damage induced by 5-fluorouridine | Potency, µM (series often up to 46.1 µM), without a hit: at the top dose activity change, negative = inhibition, actives largely listed as inhibitors | 2.3% of 330,000 active | AID 504467; further: nearly all actives have a fitted effect of over 55% in size
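Overnight (16 hr) co-exposure of 2,000 cells/well to 5-fluorouridine and compound at 37 °C preceded detection. Luciferase was quantified via ONE-Glo luminescence; loss of signal denotes inhibition.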
An asterisk follows results filed as active; i = inactive; ? = inconclusive; · = not tested or not shown; [ ] = dose if it differs, or a comment. The call rests on the fitted dose curve; in most records, active means well fitted curve in the direction sought with a large enough effect; inconclusive means small, poorly fitted or top-dose-only effect, or another doubt; inactive means no such curve, though single readings can be large; an effect the other way counts as inactive or inconclusive. On the % scale 0 is the no-effect control and ±100 the full control effect; potency means the concentration at half of the fitted maximal effect.

SMILES | VP16 counter | TDP1 cell noCPT | TDP1 cell CPT | 12-LOX inh | RORgamma inh | ELG1 repair inh
O=C(c1cc(COc2ccc(F)cc2Cl)on1)N1CC2C[C@@H]3CC1C[C@H](C2)C3 | ? | ? | 1.3µM* | 0% | -29% | ?
COc1ccc(C2CC(c3ccccc3NS(=O)(=O)c3ccccc3)=NN2C(C)=O)cc1 (configuration not stated) | · | · | · | -8% | · | ·
Cn1cc(C(=O)N2CCC3(CCN(C4CCOCC4)CC3)C(CO)C2)cn1 (configuration not stated) | · | · | · | 0% | · | ·
CCCc1cc(=O)n2c(C(=O)Nc3ccc(C)c(C)c3)c(C(=O)Nc3ccccc3)sc2n1 | · | · | · | -14% | · | ·
NNc1nc(NCc2ccccc2)nc(Nc2ccccc2)n1 | · | · | · | 10% | · | ·
COC(=O)c1sccc1-n1cccc1C(=O)C(=O)N1CCCC1 | 1% | -16% | -3% | 0% | 10% | 5%
CC(=O)c1cccc(Nc2nc(-c3cccc(C)c3)nc3ccccc23)c1 | · | 5.8µM* | 21µM* | 6.3µM* | · | ·
CC(CC(=O)Nc1ccc2c(c1)c(=O)n(C)n2-c1ccc2ccccc2c1)C(F)(F)F (configuration not stated) | · | 2.6µM* | 5.2µM* | 0% | · | ·
CC(C)(C)NC(=O)N1CC[C@H]2C(=O)NCCCCCN(Cc3cccnc3)[C@@H]2C1 | · | · | · | 20% | · | ·
O=S(=O)(c1ccccc1)N1CCN(C(=S)Nc2ccc(F)cc2)CC1 | 2% | -11% | -3% | -26% | -15%[10 µM] | 3%
COc1ccc(N2CCN(C(=O)CCNS(=O)(=O)c3ccc(Br)s3)CC2)cc1 | 2% | ? | 13µM* | 0% | ? | ?
CC(C)NC(=O)NC(=O)CN(C)Cc1cccc(F)c1 | · | · | · | 41% | · | ·
CCCCCC(C)NC(=O)CN1C(=O)NC(C)(c2ccc3ccccc3c2)C1=O (configuration not stated) | 13µM* | ? | ? | -16% | 5µM* | 2%
CN(CCOc1ccccc1)C(=O)c1cc(S(=O)(=O)N2CCOCC2)c(Cl)cc1Cl | · | ? | 18µM* | -9% | · | ·
CC(=O)c1c(C)[nH]c(C(=O)c2cc3cc(Br)ccc3o2)c1C | · | · | · | -12% | · | ·
CCOc1cccc(C2c3[nH]c4ccccc4c3CCN2C(=O)CCC2CCCC2)c1 (configuration not stated) | · | ? | ? | -20% | · | ·
COc1ccc(-c2nc3cc(NC(=O)COc4cccc(C)c4)ccc3o2)cc1 | · | · | · | -8% | · | ·
Cc1cccc(-c2cnc(C)nc2C2CCCN(C(=O)c3cccc(Cn4cccn4)c3)C2)c1 (configuration not stated) | · | ? | 3.3µM* | 11% | · | ·
Cc1ccccc1OCCn1c(=S)[nH]c2ccccc21 | 4.5µM* | ? | ? | -8% | 2.5µM* | -9%
O=C(c1ccc(CS(=O)Cc2ccc(Cl)cc2)o1)N1CCN(c2cccc(Cl)c2)CC1 (configuration not stated) | -12% | -28% | ? | -13% | 39% | ?
O=C(NCCC(F)(F)F)C1Cc2c(-c3ccccc3Oc3ccccc3)ccnc2O1 (configuration not stated) | · | ? | -55% | 13% | · | ·
COc1cc2[nH]c(=O)n(CCC(=O)N3CCN(c4cc(Cl)ccc4C)CC3)c(=O)c2cc1OC | ? | ? | ? | -7% | ? | 8.2µM*
Cc1[nH]n2c(=O)cc(C(C)(C)C)nc2c1-c1ccccc1 | 3.2µM* | 5.2µM* | 4.6µM* | -1% | 1.4µM* | ?
CCCCc1ccc(NC(=O)c2nccnc2N)cc1 | · | · | · | 71% | · | ·
COc1cccc(-c2nc(CSCC(=O)NCCc3ccc(Cl)cc3)c(C)o2)c1 | · | ? | 9.2µM* | -12% | · | ·
SMILES | VP16 counter | TDP1 cell noCPT | TDP1 cell CPT | 12-LOX inh | RORgamma inh | ELG1 repair inh
Cc1csc(N=Nc2ccc(N(C)C)cc2)[n+]1[O-] | · | 9.2µM* | 10µM* | 99% | · | ·
Cc1cccc2sc(NC(=O)CCNS(=O)(=O)c3cccc4nonc34)nc12 | 3% | 18µM* | ? | -13% | ? | ?
OCC1CCCCC1CN1CCNCC1 (configuration not stated) | · | · | · | -9% | · | ·
Cn1ncc2c(Nc3cc(Cl)cc(Cl)c3)ncnc21 | -3% | ? | ? | 12% | 45% | ?
CC(C)(CO)NC(=O)C(c1ccccc1)c1ccccc1 | 0% | -10% | -3% | 1% | -14% | 2%
O=C(CN1CCN(C(=O)c2cccnc2SC(F)F)CC1)Nc1ccccc1Cl | · | · | · | 11% | · | ·
C=C(C(=O)c1ccccc1)C(C)C(=C)C(=O)c1ccccc1 | 11µM* | 5.8µM* | 5.8µM* | -2% | 13µM* | 21µM*
COc1ccc(Cl)cc1C(=O)NNC(=O)C1COc2ccccc2O1 (configuration not stated) | 3% | ? | ? | -4% | ? | -9%
COc1ccc2nc(NCCNC(=S)NCCCN3CCOCC3)c(C#N)cc2c1 | 6% | ? | 1% | -4% | ? | ?
Cc1ccc(-c2csc(Nc3ccccn3)n2)cc1C | · | · | · | 32µM* | · | ·
Cn1c(Cn2c(=O)sc3ccccc32)nnc1SCC(=O)NC1CCCC1 | -12% | -9% | 16µM* | 439% | 11% | 5%
Cc1ccc(Nc2nc(Nc3ccc(C)c(C)c3)nc(N3CCOCC3)n2)cc1C | · | 10µM* | 15µM* | -1% | · | ·
COc1cccc(NC(=O)c2cnc3c(c2)N([S+](=O)([O-])c2cccnc2)CCC3)c1 | · | · | · | -8%[176 µM] | · | ·
Cc1cccc(Nc2ncnc3ccc(Br)cc23)c1 | -8%[10 µM] | ? | ? | 2% | ? | ?
CCOC1(OCC)C(c2ccc(Cl)cc2)C(C#N)(C#N)C1(OCC)OCC (configuration not stated) | -63% | 18µM* | ? | -25% | 13µM* | 20%
CCOc1ccccc1C1CC(=O)N(Cc2ccccc2)c2c1c(C)nn2-c1nc(C)cc(C)n1 (configuration not stated) | · | · | · | 7% | · | ·
Cc1nc(C)n(CC(O)COc2ccc3c(c2)CCC3)n1 (configuration not stated) | 4% | -12% | -4% | -3%[57.4 µM] | 13% | 13%
CN(C(=O)c1cccs1)c1ccc(OCC(=O)N2CCC(C(N)=O)CC2)cc1 | ? | ? | ? | -1% | ? | 15µM*
Cc1ccc(Nc2nc(N)nc(CSC(=S)N3CCOCC3)n2)cc1 | -1% | ? | -4% | -18% | 9% | ?
CCCCc1ccc(NC(=O)N[C@H](C(=O)O)C(C)C)cc1 | -7% | 7.3µM* | 16µM* | 426% | -14% | ?
COc1ccc(Cn2c(CO)cnc2SCC(=O)Nc2cccc(NC(C)=O)c2)cc1 | -2% | 8% | -25% | 3% | 7% | -1%
CC(C)Sc1nc(N(CCO)CCO)c2sc3c(c2n1)COC(C)(C)C3 | · | · | · | 9% | · | ·
CCOC(=O)Cn1nnnc1CN(Cc1ccc(OC)cc1)Cc1cc2cc(CC)ccc2[nH]c1=O | 8% | ? | 15µM* | ? | -15% | ?
COc1ccc(C)cc1NC(=O)CCN1CCN(c2ccccc2F)CC1 | -4% | ? | ? | ? | -3% | 0%
